PubChem BioAssay (Tox21)
Inconclusive results are not listed. Activity calls are given as the source filed them. Unless noted, calls follow the shape of the dose curve; as a rule, active = well fitted curve in the direction sought with a large enough effect in the repeat runs; inconclusive = weak or mixed curves; inactive = no such curve, though single readings can be large; an effect the other way counts as inactive or inconclusive.

Columns and labels:
[1] = target: Thyrotropin receptor (Homo sapiens) (UniProt P16473); experiment: qHTS assay to identify small molecule antagonists of the thyroid stimulating hormone receptor (TSHR) signaling pathway (AID 1259385; calls by dose curve; also: nearly all actives have a fitted effect of over 20% in size); conditions: TSHR-HEK293 cAMP HTRF, TSH-stimulated antagonist mode; series mostly up to 92.4 µM
Outline: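 TSHR-HEK293 cells (800/well) plated 18 h, then compounds with Ro20-1724 and TSH at 1.5 ng/mL final, 30 min at room temperature. cAMP quantified by HTRF (cAMP-d2/anti-cAMP-cryptate, 1 h); 15 concentrations in triplicate.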

[2] = qHTS assay to identify small molecule agonists of the estrogen receptor alpha (ER-alpha) signaling pathway in the presence of an antagonist - cell viability counter screen (AID 1259386); conditions: VM7Luc4E2 viability, CellTiter-Fluor fluorescence, 22 h; series mostly up to 92.4 µM;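 also: cells exposed to compounds for 22 h at 37 °C before the viability read; nearly all actives have a fitted effect of over 30% in size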
Outline: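 The test measures whether compounds kill ER-alpha reporter cells (VM7Luc4E2) under antagonist co-treatment (ICI-182,780, 10.0nM). Fluorescence from CellTiter-Fluor is read after a 22hr exposure.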

[3] = target: Progesterone receptor (Homo sapiens) (UniProt P06401); experiment: qHTS assay to identify small molecule antagonists of the progesterone receptor (PR) signaling pathway (AID 1346795; active = well fitted inhibition curve with a large enough effect in the signal ratio in the repeat runs, not every such curve was filed as active; the % refers to the signal ratio); conditions: PR-UAS-bla HEK293T, beta-lactamase FRET ratio, 16 h; series mostly up to 92.4 µM
Outline: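 Antagonist mode with agonist R5020 at 1 nM final and 16 hr incubation at 37C. Reporter was beta-lactamase driven by UAS in HEK293T (PR-UAS-bla), 2% charcoal-stripped serum; signal from LiveBLAzer FRET substrate, 2 hr at room temperature.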

[4] = qHTS assay to identify small molecule antagonists of the progesterone receptor (PR) signaling pathway - cell viability counter screen (AID 1346798); conditions: PR-UAS-bla HEK293T viability, CellTiter-Glo luminescence, 16 h; series mostly up to 92.4 µM; also: nearly all actives have a fitted effect of over 50% in size
Outline: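 Cytotoxicity read as CellTiter-Glo luminescence (30 min, room temperature) in the same wells as the beta-lactamase readout. HEK293T PR-UAS-bla cells in charcoal-stripped 2% FBS received compound and R5020, then 16 h at 37C, 5% CO2.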

[5] = qHTS assay to identify small molecule agonists of the progesterone receptor (PR) signaling pathway - cell viability counter screen (AID 1346799; calls by dose curve; also: nearly all actives have a fitted effect of over 45% in size); conditions: PR-UAS-bla HEK293T viability, CellTiter-Glo luminescence, 16 h; series mostly up to 92.4 µM
Outline: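 Cytotoxicity measured by CellTiter-Glo luminescence (30 min, RT) in the same wells as the PR beta-lactamase agonist read. Those HEK293T cells had 16 h compound treatment at 37 C in 2% charcoal-stripped FBS medium.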

[6] = qHTS assay to identify small molecule antagonists of the TGF-beta/Smad signaling pathway - cell viability counter screen (AID 1346824); conditions: SBE-bla HEK293T viability, CellTiter-Glo luminescence; series mostly up to 76.8 µM; also: nearly all actives have a fitted effect of over 50% in size
Outline: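 SBE-bla HEK 293T cells, incubated overnight, then compound plus 0.25 ng/mL TGF-beta1 (stock added) for 5 hr at 37 C. Viability was read in the same wells by CellTiter-Glo luminescence after 30 min at room temperature.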

[7] = qHTS assay to identify small molecule agonists of the TGF-beta/Smad signaling pathway (AID 1346859; active = well fitted activation curve with a large enough effect in the signal ratio in the repeat runs, not every such curve was filed as active; the % refers to the signal ratio); conditions: SBE-bla HEK293T, TGF-beta/Smad beta-lactamase reporter, 5 h; series mostly up to 76.8 µM
Outline: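 Fluorescence (ex 405 nm; em 460 and 530 nm) was read 2 h after LiveBLAzer FRET substrate at RT. The preceding compound treatment of overnight-plated SBE-bla HEK293T cells lasted 5 h at 37 C.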

[8] = target: Thyrotropin-releasing hormone receptor (Homo sapiens) (UniProt P34981); experiment: qHTS assay to identify small molecule antagonists of the thyrotropin-releasing hormone receptor (TRHR) signaling pathway (AID 1346877; active = well fitted inhibition curve with a large enough effect in the repeat runs, not every such curve was filed as active); conditions: TRHR-HEK293, TRH-induced calcium fluorescence, antagonist mode; series mostly up to 51.3 µM
Outline: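 Overnight-plated (18 h, 37 °C) HEK293 cells expressing TRHR were dye-loaded 2 h, treated with compound, then stimulated with TRH at 1 nM final. Fluorescence intensity was captured every second for 3 min.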

[9] = target: Thyrotropin-releasing hormone receptor (Homo sapiens) (UniProt P34981); experiment: qHTS assay to identify small molecule agonists of the thyrotropin-releasing hormone receptor (TRHR) signaling pathway (AID 1346891; calls by dose curve); conditions: TRHR-HEK293 calcium fluorescence, agonist mode; series mostly up to 57.6 µM
Outline: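 Agonist-mode intracellular calcium readout: kinetic fluorescence over 3 min at 1 s intervals after compound addition to TRHR-HEK293 cells (18 h seeded, 2 h dye-loaded at 37 C). Fifteen concentrations, triplicates.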

[10] = Human pregnane X receptor (PXR) small molecule agonists, qHTS cell viability counter screen (AID 1346977); conditions: PXR-Luc HepG2 viability, CellTiter-Fluor, 24 h; series mostly up to 92.4 µM; also: nearly all actives have a fitted effect of over 50% in size
Outline: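 Same-well viability read: CellTiter-Fluor added after 23 hr compound exposure, fluorescence measured 1 hr later. Cells were PXR-Luc HepG2 seeded at 2,000/well in 5% charcoal-stripped FBS medium, rested 5 hr before dosing at 37 C.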

[11] = Caspase-3/7 induction in HepG2 cells by small molecules, qHTS assay (AID 1346978); conditions: HepG2 caspase-3/7 activation, Caspase-Glo luminescence, 17 h; series mostly up to 92.4 µM; also: nearly all actives have a fitted effect of over 15% in size
Outline: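 Wild-type HepG2 cells, 2,000/well, settled 5 hr at 37 C and 5% CO2, then compound-treated for 17 hr; caspase-3/7 activity read by luminescent Caspase-Glo 3/7 after 30 min at room temperature.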

[12] = Caspase-3/7 induction in CHO-K1 cells by small molecules, qHTS assay (AID 1346980); conditions: CHO-K1 caspase-3/7 induction, Caspase-Glo luminescence, 17 h; series mostly up to 92.4 µM; also: nearly all actives have a fitted effect of over 15% in size
Outline: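 Wild-type CHO-K1 cells exposed to compounds for 17hr at 37 C, 5% CO2. Caspase-3/7 activity then measured by Caspase-Glo 3/7 luminescence after 30min at room temperature.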

[13] = Caspase-3/7 induction in HepG2 cells by small molecules, qHTS cell viability counter screen (AID 1346981); conditions: CellTiter-Fluor fluorescence, 17 h; series mostly up to 92.4 µM; also: nearly all actives have a fitted effect of over 30% in size
Outline: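 Treatment of HepG2 cells with DMSO-delivered compounds ran 16 hr at 37 C following a 5-hr pre-incubation of 2,000 cells/well. CellTiter-Fluor fluorescence, read after 1 hr, served as the viability measure in a qHTS format.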

[14] = target: Nuclear receptor subfamily 1 group I member 2 (Homo sapiens) (UniProt O75469); experiment: Human pregnane X receptor (PXR) small molecule agonists, qHTS assay (AID 1346982); conditions: PXR-Luc HepG2, CYP3A4 luciferase reporter, 24 h; series mostly up to 92.4 µM; also: nearly all actives have a fitted effect of over 35% in size
Outline: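 Stable HepG2 line reporting PXR-mediated CYP3A4 expression via luciferase. Treatment: 24 hr with compounds in DMSO at 37 C. Detection: ONE-Glo luminescence.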

[15] = qHTS assay to identify small molecule agonists of the TGF-beta/Smad signaling pathway - cell viability counter screen (AID 1346829); conditions: SBE-bla HEK293T viability, CellTiter-Glo luminescence, 5 h; series mostly up to 76.8 µM; also: top concentration of the series differs between compounds; nearly all actives have a fitted effect of over 45% in size
Outline: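 Compound-treated SBE-bla HEK 293T cells (5 hr, 37 C) were assessed for viability with CellTiter-Glo in parallel with the reporter read.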

[16] = target: Nuclear receptor subfamily 1 group I member 2 (Rattus norvegicus) (UniProt Q9R1A7); experiment: Rat pregnane X receptor (rPXR) activation by small molecules, qHTS assay (AID 1346983); conditions: rPXR luciferase reporter cells, One-Glo luminescence, 24 h; hits give high values; also: nearly all actives have a fitted effect of over 20% in size
Outline: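 Cell-based rPXR activation assay: rPXR cells, 2,000 per well, rested 5hr at 37 C, then exposed to compounds in DMSO for 24 hr at 37 C. Luciferase activity read by One-Glo luminescence after 30 min at room temperature.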

[17] = target: Nuclear receptor subfamily 1 group I member 2 (Homo sapiens) (UniProt O75469); experiment: CYP3A4 induction through human pregnane X receptor (PXR) by small molecules, qHTS assay (AID 1346984); conditions: DPX-2 HepG2 PXR, CYP3A4-luciferin luminescence, 24 h; series mostly up to 46.1 µM; also: nearly all actives have a fitted effect of over 40% in size
Outline: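 After 24 h at 37C with compound, DPX-2 cells (HepG2, co-transfected PXR response element and CYP3A4 promoter-luciferase) got 3uM final P450-Glo Luciferin-IPA for 3 h; One-Glo luminescence followed.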

[18] = target: Nuclear receptor subfamily 1 group I member 2 (Homo sapiens) (UniProt O75469); experiment: Human pregnane X receptor (PXR) activation by small molecules, qHTS assay (AID 1346985); conditions: DPX-2 HepG2 CYP3A4-luciferase, 24 h; series mostly up to 38.3 µM; also: nearly all actives have a fitted effect of over 40% in size
Outline: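 DPX-2 cells (HepG2 co-transfected with a PXR response element and a CYP3A4-promoter luciferase construct) were seeded at 2,000 per well, rested 5 hr at 37C, then exposed to DMSO-dissolved compounds for 24 hr. Activation was read as luciferase luminescence.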
% is scaled to controls: 0 for no effect and ±100 for the full control effect.

Chain of Progesterone receptor (Homo sapiens) (P06401 whole entry, looked up): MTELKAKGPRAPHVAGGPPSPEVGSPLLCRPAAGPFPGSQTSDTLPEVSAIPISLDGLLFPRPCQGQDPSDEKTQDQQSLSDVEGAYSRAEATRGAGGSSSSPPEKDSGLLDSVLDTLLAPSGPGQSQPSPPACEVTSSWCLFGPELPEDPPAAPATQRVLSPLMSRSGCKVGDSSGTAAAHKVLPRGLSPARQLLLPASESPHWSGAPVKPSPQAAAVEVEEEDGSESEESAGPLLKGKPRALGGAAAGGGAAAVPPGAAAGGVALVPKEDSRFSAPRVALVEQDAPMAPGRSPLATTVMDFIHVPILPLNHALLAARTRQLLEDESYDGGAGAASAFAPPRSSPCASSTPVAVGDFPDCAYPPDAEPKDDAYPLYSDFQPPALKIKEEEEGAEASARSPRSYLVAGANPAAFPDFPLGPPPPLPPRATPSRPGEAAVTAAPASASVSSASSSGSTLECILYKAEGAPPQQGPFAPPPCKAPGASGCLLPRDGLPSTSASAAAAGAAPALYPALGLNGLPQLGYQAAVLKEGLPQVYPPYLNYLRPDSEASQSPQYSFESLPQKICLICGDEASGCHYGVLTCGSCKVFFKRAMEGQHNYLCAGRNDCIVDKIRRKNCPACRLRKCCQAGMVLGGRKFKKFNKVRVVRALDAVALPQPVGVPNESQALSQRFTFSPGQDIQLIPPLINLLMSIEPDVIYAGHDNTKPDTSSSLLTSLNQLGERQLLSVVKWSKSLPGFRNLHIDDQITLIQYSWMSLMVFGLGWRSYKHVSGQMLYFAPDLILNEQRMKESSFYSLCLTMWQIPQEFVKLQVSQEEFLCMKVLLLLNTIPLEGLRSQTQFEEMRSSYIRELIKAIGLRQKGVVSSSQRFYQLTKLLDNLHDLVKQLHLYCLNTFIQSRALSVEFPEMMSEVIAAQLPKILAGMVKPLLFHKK
Chain of Thyrotropin-releasing hormone receptor (Homo sapiens) (P34981 whole entry, looked up): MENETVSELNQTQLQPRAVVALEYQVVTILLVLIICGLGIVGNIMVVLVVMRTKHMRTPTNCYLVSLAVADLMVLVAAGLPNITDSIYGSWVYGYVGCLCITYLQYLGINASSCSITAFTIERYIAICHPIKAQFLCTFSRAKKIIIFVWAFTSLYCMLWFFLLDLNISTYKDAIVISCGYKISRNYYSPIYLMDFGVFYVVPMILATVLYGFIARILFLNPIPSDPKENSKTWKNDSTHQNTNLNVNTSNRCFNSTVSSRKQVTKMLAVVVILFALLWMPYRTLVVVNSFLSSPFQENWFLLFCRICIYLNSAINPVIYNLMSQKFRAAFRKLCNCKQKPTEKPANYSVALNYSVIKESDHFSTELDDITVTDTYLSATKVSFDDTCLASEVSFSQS
Chain of Thyrotropin receptor (Homo sapiens) (P16473 whole entry, looked up): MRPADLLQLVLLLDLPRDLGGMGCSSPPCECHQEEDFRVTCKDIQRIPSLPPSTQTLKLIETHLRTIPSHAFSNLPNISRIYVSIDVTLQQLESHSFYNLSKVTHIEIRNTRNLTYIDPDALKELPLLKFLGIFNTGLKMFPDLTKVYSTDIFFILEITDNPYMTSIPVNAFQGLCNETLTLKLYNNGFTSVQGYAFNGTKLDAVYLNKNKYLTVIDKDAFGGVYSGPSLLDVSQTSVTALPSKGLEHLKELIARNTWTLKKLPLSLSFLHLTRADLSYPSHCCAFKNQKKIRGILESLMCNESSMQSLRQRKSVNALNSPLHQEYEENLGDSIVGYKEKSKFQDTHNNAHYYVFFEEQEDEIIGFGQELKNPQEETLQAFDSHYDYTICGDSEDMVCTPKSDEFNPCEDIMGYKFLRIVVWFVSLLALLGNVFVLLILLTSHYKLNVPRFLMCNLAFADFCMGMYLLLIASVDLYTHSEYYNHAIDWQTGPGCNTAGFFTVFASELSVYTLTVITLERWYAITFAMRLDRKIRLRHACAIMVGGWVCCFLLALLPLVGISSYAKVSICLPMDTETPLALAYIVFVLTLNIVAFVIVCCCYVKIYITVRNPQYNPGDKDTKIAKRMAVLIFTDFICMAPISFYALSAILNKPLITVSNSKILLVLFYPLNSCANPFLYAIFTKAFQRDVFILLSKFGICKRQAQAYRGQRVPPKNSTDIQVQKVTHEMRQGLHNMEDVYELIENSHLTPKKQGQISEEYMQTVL
Chain of Nuclear receptor subfamily 1 group I member 2 (Rattus norvegicus) (Q9R1A7 whole entry, looked up): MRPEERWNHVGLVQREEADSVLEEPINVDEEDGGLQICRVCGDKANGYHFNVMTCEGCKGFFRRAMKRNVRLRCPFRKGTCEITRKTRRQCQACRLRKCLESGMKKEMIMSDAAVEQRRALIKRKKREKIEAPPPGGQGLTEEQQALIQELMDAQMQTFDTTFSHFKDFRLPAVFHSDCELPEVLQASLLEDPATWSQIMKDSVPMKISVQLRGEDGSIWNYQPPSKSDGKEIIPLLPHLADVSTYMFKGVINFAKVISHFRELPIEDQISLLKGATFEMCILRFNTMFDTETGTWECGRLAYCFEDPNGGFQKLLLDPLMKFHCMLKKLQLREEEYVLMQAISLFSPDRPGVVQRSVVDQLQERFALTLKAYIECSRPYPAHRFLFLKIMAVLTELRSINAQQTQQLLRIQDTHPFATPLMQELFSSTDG
Chain of Nuclear receptor subfamily 1 group I member 2 (Homo sapiens) (O75469 whole entry, looked up): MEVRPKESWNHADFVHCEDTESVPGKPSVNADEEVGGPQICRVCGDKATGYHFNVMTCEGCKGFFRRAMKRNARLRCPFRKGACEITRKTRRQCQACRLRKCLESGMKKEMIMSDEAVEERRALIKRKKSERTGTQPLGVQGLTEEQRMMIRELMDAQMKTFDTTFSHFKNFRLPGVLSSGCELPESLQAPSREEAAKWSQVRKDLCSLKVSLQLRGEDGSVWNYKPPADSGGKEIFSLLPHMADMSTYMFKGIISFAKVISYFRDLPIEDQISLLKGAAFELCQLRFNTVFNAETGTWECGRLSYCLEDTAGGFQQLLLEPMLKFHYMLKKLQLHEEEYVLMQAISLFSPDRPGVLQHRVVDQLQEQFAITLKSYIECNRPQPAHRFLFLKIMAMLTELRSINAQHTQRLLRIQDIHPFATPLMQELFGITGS

OCCc1ccccc1
inactive: outcome [1] | Potency [2] | outcome [3] | Potency [4] | Potency [5] | outcome [6] | outcome [7] | outcome [8] | outcome [9] | Potency [10] | Potency [11] | outcome [12] | Potency [13] | Potency [14]

O=S(=O)(O)NC1CCCCC1
inactive: outcome [1] | Potency [2] | outcome [3] | Potency [4] | Potency [5] | outcome [6] | Potency [15] | outcome [7] | Potency [10] | Potency [11] | outcome [12] | Potency [13] | max activation [16] -1.36%

O=C(O)CCC(=O)O
inactive: outcome [1] | Potency [2] | outcome [3] | Potency [4] | Potency [5] | outcome [6] | outcome [7] | outcome [8] | outcome [9] | Potency [10] | Potency [11] | outcome [12] | Potency [13] | max activation [16] -3.42% | outcome [17] | Potency [18]

CC(C)(Oc1ccc(C2CC2(Cl)Cl)cc1)C(=O)O (stereo unspecified)
inactive: outcome [1] | Potency [2] | outcome [3] | Potency [4] | Potency [5] | outcome [6] | outcome [7] | Potency [10] | Potency [11] | outcome [12] | Potency [13] | max activation [16] -3.49% | outcome [17] | Potency [18]

O=C(O)c1cccc([N+](=O)[O-])c1
inactive: Potency [2] | outcome [3] | Potency [4] | Potency [5] | outcome [6] | outcome [7] | outcome [8] | outcome [9] | Potency [10] | Potency [11] | outcome [12] | Potency [13]

CC(O)C(=O)O (stereo unspecified)
inactive: outcome [1] | Potency [2] | outcome [3] | Potency [4] | Potency [5] | outcome [6] | outcome [7] | outcome [8] | outcome [9] | Potency [10] | Potency [11] | outcome [12] | Potency [13] | Potency [14] | max activation [16] -1.38% | outcome [17] | Potency [18]
